From PubChem BioAssay AID1159580 (chemical genetic matrix, 2015)
The whole screen tested about 5,500 compounds, of which about 2,000 (36%) were called active. Roughly 18% stayed inconclusive and do not appear here. No stated cut-off is given here; in the data, active means normalized growth mostly below about 0.91 (no sharp cut-off); inconclusive means no clear call, values can overlap the other calls; inactive means mostly above about 0.92. The list shows a part of the results.

Assay: chemical genetic growth profiling, strain panel (AID 1159580);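 further: tested at 20 µM; growth read once vehicle control cultures reached saturation at 30 °C; 1 = growth at the plate median or of vehicle wells; lower values mean less growth of the strain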
Conditions: growth OD

Measured: normalized growth

COC(=O)CC1C2(C)CC34OC5(C)OC6(C7/C(=C(/O)C(C)C)C(=O)OC(c8ccoc8)C7(C)C(OC(=O)C(C)C)C(OC)C6(O5)C13C)C(OC)C4(OC)C2OC(C)=O (stereo not drawn)
inactive: S. cerevisiae deletion strains, locus YAL013W, strain DEP1, hits give low values 0.997 | S. cerevisiae deletion strains, locus YBR021W, strain FUR4, hits give low values 1.02 | S. cerevisiae deletion strains, locus YBR229C, strain ROT2, hits give low values 1 | S. cerevisiae deletion strains, locus YCL029C, strain bik1, hits give low values 0.99 | S. cerevisiae deletion strains, locus YDL035C, strain GPR1, hits give low values 1.02 | S. cerevisiae deletion strains, locus YDL074C, strain BRE1, hits give low values 1.01 | S. cerevisiae deletion strains, locus YDL101C, strain DUN1, hits give low values 1.01 | S. cerevisiae deletion strains, locus YDL134C, strain PPH21, hits give low values 1.01 | S. cerevisiae deletion strains, locus YDL185W, strain tfp1, hits give low values 0.991 | S. cerevisiae deletion strains, locus YDL192W, strain arf1, hits give low values 0.994 | S. cerevisiae deletion strains, locus YDR101C, strain arx1, hits give low values 0.991 | S. cerevisiae deletion strains, locus YDR162C, strain NBP2, hits give low values 1.01 | S. cerevisiae deletion strains, locus YDR318W, strain mcm21, hits give low values 0.988 | S. cerevisiae deletion strains, locus YDR388W, hits give low values 0.995 | S. cerevisiae deletion strains, locus YDR502C, strain sam2, hits give low values 0.988 | S. cerevisiae deletion strains, locus YEL061C, strain CIN8, hits give low values 0.994 | S. cerevisiae deletion strains, locus YER110C, hits give low values 0.988 | S. cerevisiae deletion strains, locus YER155C, strain BEM2, hits give low values 1 | S. cerevisiae deletion strains, locus YER167W, strain BCK2, hits give low values 1.02 | S. cerevisiae deletion strains, locus YGL078C, strain dbp3, hits give low values 0.979 | S. cerevisiae deletion strains, locus YGL086W, strain mad1, hits give low values 0.975 | S. cerevisiae deletion strains, locus YGL248W, strain PDE1, hits give low values 1.01 | S. cerevisiae deletion strains, locus YGR078C, strain PAC10, hits give low values 1.02 | S. cerevisiae deletion strains, locus YGR135W, strain pre9, hits give low values 0.987 | S. cerevisiae deletion strains, locus YGR229C, strain SMI1, hits give low values 1 | S. cerevisiae deletion strains, locus YGR252W, strain gcn5, hits give low values 0.937 | S. cerevisiae deletion strains, locus YHR030C, strain SLT2, hits give low values 1.01 | S. cerevisiae deletion strains, locus YHR079C, strain IRE1 (second series), hits give low values 0.985 | S. cerevisiae deletion strains, locus YHR094C, strain hxt1, hits give low values 0.989 | S. cerevisiae deletion strains, locus YHR129C, strain ARP1, hits give low values 1.01 | S. cerevisiae deletion strains, locus YHR200W, strain rpn10, hits give low values 0.99 | S. cerevisiae deletion strains, locus YIL066C, strain RNR3, hits give low values 1.03 | S. cerevisiae deletion strains, locus YIL073C, strain SPO22, hits give low values 1.03 | S. cerevisiae deletion strains, locus YIL125W, strain kgd1, hits give low values 0.991 | S. cerevisiae deletion strains, locus YIR030C, strain dcg1, hits give low values 0.996 | S. cerevisiae deletion strains, locus YJL095W, strain BCK1, hits give low values 1.03 | S. cerevisiae deletion strains, locus YJL134W, strain LCB3, hits give low values 1.01 | S. cerevisiae deletion strains, locus YJL168C, strain set2, hits give low values 0.986 | S. cerevisiae deletion strains, locus YJL187C, strain SWE1 (second series), hits give low values 1.01 | S. cerevisiae deletion strains, locus YJR043C, strain POL32, hits give low values 1.01 | S. cerevisiae deletion strains, locus YJR075W, strain HOC1, hits give low values 1.01 | S. cerevisiae deletion strains, locus YKL009W, strain mrt4, hits give low values 0.984 | S. cerevisiae deletion strains, locus YKL068W, hits give low values 1 | S. cerevisiae deletion strains, locus YKL085W, strain MDH1 (second series), hits give low values 1 | S. cerevisiae deletion strains, locus YKL085W, strain MDH1, hits give low values 1 | S. cerevisiae deletion strains, locus YKR001C, strain vps1, hits give low values 0.988 | S. cerevisiae deletion strains, locus YLR039C, strain RIC1, hits give low values 1.04 | S. cerevisiae deletion strains, locus YLR058C, strain SHM2, hits give low values 1.01 | S. cerevisiae deletion strains, locus YLR102C, strain apc9, hits give low values 0.988 | S. cerevisiae deletion strains, locus YLR262C, strain YPT6, hits give low values 1.05 | S. cerevisiae deletion strains, locus YLR268W, strain sec22, hits give low values 0.989 | S. cerevisiae deletion strains, locus YLR330W, strain CHS5, hits give low values 1.01 | S. cerevisiae deletion strains, locus YLR342W, strain FKS1 (second series), hits give low values 0.999 | S. cerevisiae deletion strains, locus YLR371W, strain rom2, hits give low values 0.983 | S. cerevisiae deletion strains, locus YLR418C, strain cdc73, hits give low values 1.01 | S. cerevisiae deletion strains, locus YML016C, strain PPZ1, hits give low values 1 | S. cerevisiae deletion strains, locus YML032C, strain rad52, hits give low values 0.985 | S. cerevisiae deletion strains, locus YML124C, strain tub3, hits give low values 0.99 | S. cerevisiae deletion strains, locus YMR078C, strain ctf18, hits give low values 0.994 | S. cerevisiae deletion strains, locus YMR223W, strain ubp8, hits give low values 0.994 | S. cerevisiae deletion strains, locus YMR307W, strain GAS1, hits give low values 1.05 | S. cerevisiae deletion strains, locus YNL067W, strain RPL9B, hits give low values 1 | S. cerevisiae deletion strains, locus YNL233W, strain BNI4, hits give low values 1.04 | S. cerevisiae deletion strains, locus YNL250W, strain rad50, hits give low values 1.02 | S. cerevisiae deletion strains, locus YNL271C, strain bni1, hits give low values 0.992 | S. cerevisiae deletion strains, locus YNL298W, strain CLA4, hits give low values 0.987 | S. cerevisiae deletion strains, locus YNL307C, strain MCK1, hits give low values 0.996 | S. cerevisiae deletion strains, locus YNL322C, strain KRE1, hits give low values 1 | S. cerevisiae deletion strains, locus YNR052C, strain pop2, hits give low values 0.977 | S. cerevisiae deletion strains, locus YOL012C, strain htz1 0.95 | S. cerevisiae deletion strains, locus YOL147C, strain pex11, hits give low values 0.984 | S. cerevisiae deletion strains, locus YOR061W, strain CKA2, hits give low values 1.01 | S. cerevisiae deletion strains, locus YOR069W, strain VPS5, hits give low values 1.01 | S. cerevisiae deletion strains, locus YOR136W, strain idh2, hits give low values 0.991 | S. cerevisiae deletion strains, locus YOR144C, strain elg1, hits give low values 0.989 | S. cerevisiae deletion strains, locus YOR184W, strain ser1, hits give low values 0.976 | S. cerevisiae deletion strains, locus YOR316C, strain cot1, hits give low values 0.992 | S. cerevisiae deletion strains, locus YPR119W, strain clb2, hits give low values 0.982 | S. cerevisiae deletion strains, locus YPR141C, strain kar3, hits give low values 0.998 | S. cerevisiae deletion strains, locus YPR163C, strain tif3, hits give low values 0.999 | S. cerevisiae deletion strains, locus YPR167C, strain met16, hits give low values 0.99 | S. cerevisiae deletion strains, strain wtn01, hits give low values 0.974 | S. cerevisiae strains, strain wild type, hits give low values 1.01
